According to PubChem BioAssay AID911 (National Center for Advancing Translational Sciences (NCATS), 2007):
This is one part of the list. A call without a number means that no potency is given here. Records with an inconclusive call do not appear. The source made the active and inactive calls. The call rests on the fitted dose curve.

What follows are compounds tested against Microtubule-associated protein tau (Homo sapiens) (UniProt P10636) (assay: Tau ThS binding assay). Details: recombinant tau filaments, Thioflavin S fluorescence displacement.
Chain of Microtubule-associated protein tau (Homo sapiens) (P10636 whole entry, looked up): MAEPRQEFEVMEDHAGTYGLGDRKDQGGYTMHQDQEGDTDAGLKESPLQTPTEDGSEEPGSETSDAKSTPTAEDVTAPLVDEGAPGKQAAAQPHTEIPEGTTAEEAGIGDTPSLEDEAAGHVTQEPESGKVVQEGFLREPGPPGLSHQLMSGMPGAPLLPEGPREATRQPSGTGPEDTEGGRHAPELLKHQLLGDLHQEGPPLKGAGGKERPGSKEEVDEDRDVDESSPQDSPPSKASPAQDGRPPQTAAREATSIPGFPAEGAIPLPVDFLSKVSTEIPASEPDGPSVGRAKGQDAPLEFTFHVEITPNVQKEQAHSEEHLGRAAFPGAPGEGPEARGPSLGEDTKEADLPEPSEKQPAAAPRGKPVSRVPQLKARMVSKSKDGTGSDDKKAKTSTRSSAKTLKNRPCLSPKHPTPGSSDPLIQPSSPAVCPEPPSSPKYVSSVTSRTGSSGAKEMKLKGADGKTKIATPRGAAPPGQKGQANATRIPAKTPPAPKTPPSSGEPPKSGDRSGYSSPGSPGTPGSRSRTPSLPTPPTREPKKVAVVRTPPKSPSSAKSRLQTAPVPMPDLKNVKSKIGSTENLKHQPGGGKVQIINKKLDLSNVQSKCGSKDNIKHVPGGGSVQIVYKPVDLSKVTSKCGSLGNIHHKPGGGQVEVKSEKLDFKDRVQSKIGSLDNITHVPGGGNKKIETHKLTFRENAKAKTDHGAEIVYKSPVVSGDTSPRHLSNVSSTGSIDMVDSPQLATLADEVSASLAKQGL
Text: NIH Molecular Libraries Screening Centers Network [MLSCN] NIH Chemical Genomics Center [NCGC] MLSCN Grant: 1 X01 MH079825-01 Assay Provider: Jeffrey A. Kuret, Ohio State University NCGC Assay Overview: This assay is a confirmation study for the qHTS Assay for Tau Filament Binding (PubChem AID 596). Tau monomers form filaments in vitro in the presence of arachidonic acid. The dye Thioflavine S (ThS) binds to tau filaments and upon binding, increases in fluorescence several fold. Small molecules that displace ThS binding or prevent filament binding are identified by a reduction in ThS fluorescence.
NCGC Assay Protocol Summary The assay was performed in 96-well round bottom opaque plates (VWR, West Chester, PA) in 100 uL final volume. Recombinant His6-htau40 was diluted to 5 uM in assembly buffer (10 mM HEPES, pH 7.4, 100 mM NaCl, 5 mM dithiothreitol) containing 50 uM arachidonic acid inducer. ThS probe was then added to a final concentration of 10 uM with test compounds assayed at nine 3-fold dilutions beginning at 10 uM final concentration. Each compound was tested at least twice in separate assays. Controls without protein or without compound were included on each plate. […] Fluorescence (ex = 440 nm; em = 485 nm) was measured after brief shaking (10 s) in a FlexStation plate reader (Molecular Devices, Sunnyvale, CA) operated at sensitivity 10, automatic PMT. […]
In the case of O=C(CCCCn1c(=O)[nH]c2ccccc2c1=O)NCc1ccc2c(c1)OCO2, the outcome is reported as “inactive”.
With Oc1ccc(O)c2c(O)cccc12 the Potency was 4.97 µM (active).
